# Results published in PMC7862700, “An all-to-all approach to the identification of sequence-specific readers for epigenetic DNA modifications on cytosine”.
# What was measured:
# Test in all cases: DAPPL (digital affinity profiling via proximity ligation, sequencing); 10 mM Tris-HCl pH 7.5, 50 mM NaCl, 1 mM DTT, 4% glycerol, room temperature, 30 min; GST-TFs on glutathione beads, 16-mer random dsDNA library, 0.1% formaldehyde crosslink after washing; high values mean tight binding
# [1] = biological target: T1, FEV (Homo sapiens, UniProt Q99581 1-238); settings: protein: recombinant; tags: N-terminal GST; dsDNA, one strand shown
# T1 sequence: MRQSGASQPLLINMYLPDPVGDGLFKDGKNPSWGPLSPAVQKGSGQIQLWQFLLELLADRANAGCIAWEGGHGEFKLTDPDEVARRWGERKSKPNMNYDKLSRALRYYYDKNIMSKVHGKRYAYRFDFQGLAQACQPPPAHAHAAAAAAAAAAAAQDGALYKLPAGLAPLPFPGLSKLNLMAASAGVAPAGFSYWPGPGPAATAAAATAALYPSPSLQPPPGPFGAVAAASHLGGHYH
# How it was run: (§1)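 The binding signal reported is, for every hexamer, its read frequency for a factor over its read frequency for the tag-only sample. Reads came from pools of yeast-expressed, GST-fused human transcription factors on glutathione beads, barcoded with DNA and mixed with that sample, which were incubated with 200 nmole of a random double-stranded 16-mer DNA library in Tris/NaCl/DTT/glycerol buffer at room temperature for 30 min. After washing, the pools were crosslinked with 0.1% formaldehyde, proximity-ligated with BsaI/T4 ligase for 1 h at 37 °C, PCR-amplified and sequenced on an Illumina NextSeq500.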
# [2] = biological target: ETV5 (Homo sapiens, UniProt P41161 1-510); settings: protein: recombinant; tags: N-terminal GST; dsDNA, one strand shown
# Chain of ETV5 (P41161 whole entry): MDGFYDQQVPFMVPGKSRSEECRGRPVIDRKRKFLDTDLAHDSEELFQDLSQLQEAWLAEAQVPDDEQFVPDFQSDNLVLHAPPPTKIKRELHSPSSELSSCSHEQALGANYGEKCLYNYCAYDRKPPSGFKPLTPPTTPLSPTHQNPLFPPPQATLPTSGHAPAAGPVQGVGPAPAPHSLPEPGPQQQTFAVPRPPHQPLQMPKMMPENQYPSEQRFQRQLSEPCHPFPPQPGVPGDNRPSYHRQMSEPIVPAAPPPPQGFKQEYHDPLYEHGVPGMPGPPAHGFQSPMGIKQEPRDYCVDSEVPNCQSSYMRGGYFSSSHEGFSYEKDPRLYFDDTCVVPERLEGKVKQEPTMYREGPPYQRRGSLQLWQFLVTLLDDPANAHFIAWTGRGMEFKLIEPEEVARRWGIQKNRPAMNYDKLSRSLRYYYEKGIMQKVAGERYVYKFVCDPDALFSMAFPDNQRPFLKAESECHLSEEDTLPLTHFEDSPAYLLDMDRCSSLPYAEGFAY
# How it was run: as §1
# [3] = biological target: HSF1 (Homo sapiens, UniProt Q00613 1-529); settings: protein: recombinant; tags: N-terminal GST; chain copies: 3; dsDNA, one strand shown
# Chain of HSF1 (Q00613 whole entry): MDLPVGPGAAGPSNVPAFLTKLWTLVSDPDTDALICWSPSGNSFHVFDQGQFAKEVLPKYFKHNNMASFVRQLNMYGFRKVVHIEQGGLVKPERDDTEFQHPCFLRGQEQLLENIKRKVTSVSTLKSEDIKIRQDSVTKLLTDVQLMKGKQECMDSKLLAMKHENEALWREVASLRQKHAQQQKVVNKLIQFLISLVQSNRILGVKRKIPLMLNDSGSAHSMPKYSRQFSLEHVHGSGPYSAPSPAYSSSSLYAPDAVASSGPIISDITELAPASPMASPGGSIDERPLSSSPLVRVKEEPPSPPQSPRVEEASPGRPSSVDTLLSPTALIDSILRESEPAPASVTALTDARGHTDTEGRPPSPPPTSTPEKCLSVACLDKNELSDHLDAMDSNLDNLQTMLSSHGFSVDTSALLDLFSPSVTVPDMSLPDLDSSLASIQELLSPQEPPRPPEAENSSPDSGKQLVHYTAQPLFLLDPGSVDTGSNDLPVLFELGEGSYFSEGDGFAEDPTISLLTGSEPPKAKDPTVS
# How it was run: as §1
# [4] = biological target: T2, SPIC (Homo sapiens, UniProt Q8N5J4 1-248); settings: protein: recombinant; tags: N-terminal GST; dsDNA, one strand shown
# T2 sequence: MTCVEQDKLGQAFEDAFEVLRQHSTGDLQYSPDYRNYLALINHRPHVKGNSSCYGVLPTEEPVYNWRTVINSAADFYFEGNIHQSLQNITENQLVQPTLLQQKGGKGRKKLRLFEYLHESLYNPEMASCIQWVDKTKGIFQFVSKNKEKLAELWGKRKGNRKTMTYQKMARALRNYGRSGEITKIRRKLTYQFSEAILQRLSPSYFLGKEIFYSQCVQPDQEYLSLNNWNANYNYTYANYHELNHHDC
# How it was run: as §1
# [5] = biological target: ELF4 (Homo sapiens, UniProt Q99607 1-663); settings: protein: recombinant; tags: N-terminal GST; dsDNA, one strand shown
# Chain of ELF4 (Q99607 whole entry): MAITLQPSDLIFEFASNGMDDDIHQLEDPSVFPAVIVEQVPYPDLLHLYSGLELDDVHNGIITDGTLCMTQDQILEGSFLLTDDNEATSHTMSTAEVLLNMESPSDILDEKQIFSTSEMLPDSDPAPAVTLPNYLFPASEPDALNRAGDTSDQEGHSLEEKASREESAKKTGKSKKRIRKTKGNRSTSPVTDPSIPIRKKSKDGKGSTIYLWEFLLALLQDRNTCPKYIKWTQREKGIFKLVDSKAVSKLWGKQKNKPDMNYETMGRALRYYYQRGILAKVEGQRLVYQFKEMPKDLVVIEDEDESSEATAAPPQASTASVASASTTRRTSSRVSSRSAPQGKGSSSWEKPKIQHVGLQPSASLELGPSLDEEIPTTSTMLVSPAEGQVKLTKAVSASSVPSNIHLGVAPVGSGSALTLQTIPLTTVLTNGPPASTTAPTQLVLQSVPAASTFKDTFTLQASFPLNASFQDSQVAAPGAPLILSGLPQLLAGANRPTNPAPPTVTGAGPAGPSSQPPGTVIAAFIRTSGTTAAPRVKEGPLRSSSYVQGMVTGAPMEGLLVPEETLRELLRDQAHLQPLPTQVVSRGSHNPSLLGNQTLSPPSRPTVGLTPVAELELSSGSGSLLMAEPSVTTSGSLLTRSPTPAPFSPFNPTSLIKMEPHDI
# How it was run: as §1
# [6] = biological target: T3, ELK4 (Homo sapiens, UniProt P28324-2 1-405); settings: protein: recombinant; tags: N-terminal GST; dsDNA, one strand shown
# T3 sequence: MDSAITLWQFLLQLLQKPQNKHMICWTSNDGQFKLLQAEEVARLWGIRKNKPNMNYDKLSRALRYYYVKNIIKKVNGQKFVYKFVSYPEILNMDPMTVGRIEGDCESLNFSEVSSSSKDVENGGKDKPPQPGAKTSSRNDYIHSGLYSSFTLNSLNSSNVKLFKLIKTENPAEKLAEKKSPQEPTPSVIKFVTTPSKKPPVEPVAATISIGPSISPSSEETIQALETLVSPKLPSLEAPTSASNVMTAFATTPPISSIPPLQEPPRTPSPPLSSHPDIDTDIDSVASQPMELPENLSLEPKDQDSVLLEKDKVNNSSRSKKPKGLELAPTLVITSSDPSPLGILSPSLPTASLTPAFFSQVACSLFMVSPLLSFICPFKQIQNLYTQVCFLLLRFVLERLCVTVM
# How it was run: as §1
# [7] = biological target: T4, ETV2 (Homo sapiens, UniProt O00321 1-342); settings: protein: recombinant; tags: N-terminal GST; dsDNA, one strand shown
# T4 sequence: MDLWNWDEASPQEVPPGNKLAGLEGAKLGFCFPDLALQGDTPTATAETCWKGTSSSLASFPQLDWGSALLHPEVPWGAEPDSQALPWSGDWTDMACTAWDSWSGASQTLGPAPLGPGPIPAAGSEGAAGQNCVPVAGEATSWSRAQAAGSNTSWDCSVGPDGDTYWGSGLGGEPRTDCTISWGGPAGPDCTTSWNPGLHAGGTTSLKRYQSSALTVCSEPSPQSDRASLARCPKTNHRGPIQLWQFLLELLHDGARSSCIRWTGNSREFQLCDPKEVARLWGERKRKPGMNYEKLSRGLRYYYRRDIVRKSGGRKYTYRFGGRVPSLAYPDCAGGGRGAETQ
# How it was run: as §1
# [8] = biological target: T5, ELF3 (Homo sapiens, UniProt P78545 1-371); settings: protein: recombinant; tags: N-terminal GST; dsDNA, one strand shown
# T5 sequence: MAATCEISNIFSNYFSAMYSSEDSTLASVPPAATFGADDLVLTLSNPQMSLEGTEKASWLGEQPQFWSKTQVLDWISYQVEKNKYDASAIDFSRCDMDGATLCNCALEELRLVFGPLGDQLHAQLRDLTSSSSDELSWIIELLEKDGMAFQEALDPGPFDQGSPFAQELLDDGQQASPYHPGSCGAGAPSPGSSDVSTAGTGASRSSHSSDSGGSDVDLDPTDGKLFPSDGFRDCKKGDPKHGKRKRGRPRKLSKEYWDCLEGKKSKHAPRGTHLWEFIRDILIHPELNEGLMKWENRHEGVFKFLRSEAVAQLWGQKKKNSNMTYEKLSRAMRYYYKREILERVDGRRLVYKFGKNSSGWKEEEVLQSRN
# How it was run: as §1
# [9] = biological target: CRX (Homo sapiens, UniProt O43186 1-299); settings: protein: recombinant; tags: N-terminal GST; dsDNA, one strand shown
# Chain of CRX (O43186 whole entry): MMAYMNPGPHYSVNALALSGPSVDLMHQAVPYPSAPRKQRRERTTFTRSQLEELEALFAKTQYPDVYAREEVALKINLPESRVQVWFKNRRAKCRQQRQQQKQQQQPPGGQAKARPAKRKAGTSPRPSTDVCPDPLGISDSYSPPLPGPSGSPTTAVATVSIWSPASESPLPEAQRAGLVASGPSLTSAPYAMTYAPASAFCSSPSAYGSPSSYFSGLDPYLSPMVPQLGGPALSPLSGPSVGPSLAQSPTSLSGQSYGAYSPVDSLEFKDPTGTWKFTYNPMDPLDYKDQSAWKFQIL
# How it was run: as §1
# [10] = biological target: ETV1 (Homo sapiens, UniProt P50549 1-477); settings: protein: recombinant; tags: N-terminal GST; dsDNA, one strand shown
# Chain of ETV1 (P50549 whole entry): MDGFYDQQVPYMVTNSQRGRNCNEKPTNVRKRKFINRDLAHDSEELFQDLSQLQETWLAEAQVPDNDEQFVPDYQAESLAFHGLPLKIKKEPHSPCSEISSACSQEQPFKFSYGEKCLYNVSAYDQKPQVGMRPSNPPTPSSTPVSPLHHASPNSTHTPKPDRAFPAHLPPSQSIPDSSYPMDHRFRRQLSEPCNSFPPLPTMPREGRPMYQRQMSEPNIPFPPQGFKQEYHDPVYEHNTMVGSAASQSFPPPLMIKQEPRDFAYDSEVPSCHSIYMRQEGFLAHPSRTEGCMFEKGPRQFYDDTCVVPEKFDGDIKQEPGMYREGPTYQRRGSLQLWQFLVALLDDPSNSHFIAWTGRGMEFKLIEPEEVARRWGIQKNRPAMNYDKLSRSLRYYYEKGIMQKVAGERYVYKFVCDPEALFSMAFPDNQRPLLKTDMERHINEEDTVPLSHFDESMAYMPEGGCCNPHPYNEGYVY
# How it was run: as §1
# [11] = biological target: T6, ERF (Homo sapiens, UniProt P50548 1-548); settings: protein: recombinant; tags: N-terminal GST; dsDNA, one strand shown
# T6 sequence: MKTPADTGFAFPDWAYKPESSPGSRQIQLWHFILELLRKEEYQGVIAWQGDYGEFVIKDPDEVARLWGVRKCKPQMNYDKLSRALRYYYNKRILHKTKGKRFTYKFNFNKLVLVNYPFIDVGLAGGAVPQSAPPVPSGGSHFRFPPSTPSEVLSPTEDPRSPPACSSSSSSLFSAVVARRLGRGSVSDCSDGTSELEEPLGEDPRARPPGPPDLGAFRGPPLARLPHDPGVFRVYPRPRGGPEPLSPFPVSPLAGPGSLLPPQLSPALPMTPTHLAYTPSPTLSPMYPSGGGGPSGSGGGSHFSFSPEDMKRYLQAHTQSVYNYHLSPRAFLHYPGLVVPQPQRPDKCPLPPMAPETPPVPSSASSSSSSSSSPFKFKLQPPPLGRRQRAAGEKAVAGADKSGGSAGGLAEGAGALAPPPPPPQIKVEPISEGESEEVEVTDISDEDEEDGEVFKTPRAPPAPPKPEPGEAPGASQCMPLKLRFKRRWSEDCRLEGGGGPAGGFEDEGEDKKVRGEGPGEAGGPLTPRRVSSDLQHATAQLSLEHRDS
# How it was run: as §1
# [12] = biological target: T7, ETV3L (Homo sapiens, UniProt Q6ZN32 1-361); settings: protein: recombinant; tags: N-terminal GST; dsDNA, one strand shown
# T7 sequence: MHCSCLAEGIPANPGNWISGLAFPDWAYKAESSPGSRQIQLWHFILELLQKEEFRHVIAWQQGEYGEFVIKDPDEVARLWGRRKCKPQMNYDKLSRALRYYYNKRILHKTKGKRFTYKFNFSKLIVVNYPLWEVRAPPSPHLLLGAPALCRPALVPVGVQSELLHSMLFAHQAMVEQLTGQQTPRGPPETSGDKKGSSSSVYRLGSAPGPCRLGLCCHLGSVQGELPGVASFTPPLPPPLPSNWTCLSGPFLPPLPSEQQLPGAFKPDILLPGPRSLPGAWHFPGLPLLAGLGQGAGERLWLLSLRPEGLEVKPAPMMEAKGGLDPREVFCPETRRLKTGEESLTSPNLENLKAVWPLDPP
# How it was run: as §1
# [13] = biological target: T8, ETS2 (Homo sapiens, UniProt P15036 1-469); settings: protein: recombinant; tags: N-terminal GST; dsDNA, one strand shown
# T8 sequence: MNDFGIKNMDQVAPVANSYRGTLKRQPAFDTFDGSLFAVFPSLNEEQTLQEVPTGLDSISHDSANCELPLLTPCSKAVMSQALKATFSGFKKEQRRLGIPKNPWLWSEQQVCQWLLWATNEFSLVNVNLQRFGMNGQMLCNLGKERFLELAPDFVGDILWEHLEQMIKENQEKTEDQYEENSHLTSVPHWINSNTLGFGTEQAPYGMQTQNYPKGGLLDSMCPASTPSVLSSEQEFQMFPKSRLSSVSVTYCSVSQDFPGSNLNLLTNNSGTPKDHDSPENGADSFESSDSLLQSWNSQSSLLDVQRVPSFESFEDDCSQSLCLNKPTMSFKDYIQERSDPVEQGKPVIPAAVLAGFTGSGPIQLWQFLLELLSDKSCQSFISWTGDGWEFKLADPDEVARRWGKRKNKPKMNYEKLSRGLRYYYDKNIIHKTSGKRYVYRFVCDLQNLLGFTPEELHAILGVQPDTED
# How it was run: as §1
# [14] = biological target: T9, SPDEF (Homo sapiens, UniProt O95238 1-335); settings: protein: recombinant; tags: N-terminal GST; dsDNA, one strand shown
# T9 sequence: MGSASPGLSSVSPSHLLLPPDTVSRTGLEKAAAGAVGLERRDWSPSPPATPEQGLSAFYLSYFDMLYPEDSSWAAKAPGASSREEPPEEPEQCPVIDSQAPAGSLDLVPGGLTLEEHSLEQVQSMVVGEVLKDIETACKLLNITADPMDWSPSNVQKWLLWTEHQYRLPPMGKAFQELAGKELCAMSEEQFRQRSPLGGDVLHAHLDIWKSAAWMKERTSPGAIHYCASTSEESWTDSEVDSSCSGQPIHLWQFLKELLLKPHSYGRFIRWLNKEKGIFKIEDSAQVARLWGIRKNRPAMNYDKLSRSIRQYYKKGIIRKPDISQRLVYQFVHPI
# How it was run: as §1
# [15] = biological target: T10, ETV7 (Homo sapiens, UniProt Q9Y603 1-341); settings: protein: recombinant; tags: N-terminal GST; dsDNA, one strand shown
# T10 sequence: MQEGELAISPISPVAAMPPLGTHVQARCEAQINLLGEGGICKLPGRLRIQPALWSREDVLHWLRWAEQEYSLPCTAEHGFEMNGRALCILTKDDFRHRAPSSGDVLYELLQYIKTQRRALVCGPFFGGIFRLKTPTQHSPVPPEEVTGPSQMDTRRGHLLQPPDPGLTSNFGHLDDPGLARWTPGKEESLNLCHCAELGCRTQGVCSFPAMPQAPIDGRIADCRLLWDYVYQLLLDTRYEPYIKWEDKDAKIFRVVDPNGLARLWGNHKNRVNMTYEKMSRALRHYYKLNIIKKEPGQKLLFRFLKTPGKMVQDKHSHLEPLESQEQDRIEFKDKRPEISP
# How it was run: as §1
# [16] = biological target: T11, ELF5 (Homo sapiens, UniProt Q9UKW6-2 1-255); settings: protein: recombinant; tags: N-terminal GST; dsDNA, one strand shown
# T11 sequence: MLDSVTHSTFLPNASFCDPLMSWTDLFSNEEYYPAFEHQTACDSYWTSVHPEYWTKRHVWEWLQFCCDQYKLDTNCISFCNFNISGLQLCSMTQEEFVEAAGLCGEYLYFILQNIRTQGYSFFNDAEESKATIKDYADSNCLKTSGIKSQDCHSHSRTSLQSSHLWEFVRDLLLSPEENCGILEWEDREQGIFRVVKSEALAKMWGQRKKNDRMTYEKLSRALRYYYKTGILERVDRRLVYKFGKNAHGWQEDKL
# How it was run: as §1
# [17] = biological target: T12, ETV3 (Homo sapiens, UniProt P41162-2 1-143); settings: protein: recombinant; tags: N-terminal GST; dsDNA, one strand shown
# T12 sequence: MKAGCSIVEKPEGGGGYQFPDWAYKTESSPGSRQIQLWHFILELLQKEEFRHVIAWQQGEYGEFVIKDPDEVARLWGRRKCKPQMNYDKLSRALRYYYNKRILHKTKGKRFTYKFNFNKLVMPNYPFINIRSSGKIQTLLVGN
# How it was run: as §1
# [18] = biological target: ETV6 (Homo sapiens, UniProt P41212 1-452); settings: protein: recombinant; tags: N-terminal GST; dsDNA, one strand shown
# Chain of ETV6 (P41212 whole entry): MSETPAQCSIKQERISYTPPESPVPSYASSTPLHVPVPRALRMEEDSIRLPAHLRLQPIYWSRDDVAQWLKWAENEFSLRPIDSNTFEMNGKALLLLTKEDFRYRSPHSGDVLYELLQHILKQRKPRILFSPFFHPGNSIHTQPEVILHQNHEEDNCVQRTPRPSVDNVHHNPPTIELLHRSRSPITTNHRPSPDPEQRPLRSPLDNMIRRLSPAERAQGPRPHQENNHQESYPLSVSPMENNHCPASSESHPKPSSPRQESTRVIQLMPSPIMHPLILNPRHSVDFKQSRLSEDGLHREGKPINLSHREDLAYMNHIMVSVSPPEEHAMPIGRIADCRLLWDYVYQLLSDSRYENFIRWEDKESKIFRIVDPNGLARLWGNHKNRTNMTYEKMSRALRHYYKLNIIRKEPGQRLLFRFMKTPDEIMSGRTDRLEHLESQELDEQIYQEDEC
# How it was run: as §1
sequence,measurement,setting,value
TCAAAA,binding signal,[1],"1.13 fold enrichment (6-mer frequency, TF over GST control)"
same,binding signal,[2],"1.17 fold enrichment (6-mer frequency, TF over GST control)"
same,binding signal,[3],"1.19 fold enrichment (6-mer frequency, TF over GST control)"
same,binding signal,[4],"1.24 fold enrichment (6-mer frequency, TF over GST control)"
same,binding signal,[5],"1.22 fold enrichment (6-mer frequency, TF over GST control)"
same,binding signal,[6],"1.25 fold enrichment (6-mer frequency, TF over GST control)"
same,binding signal,[7],"1.23 fold enrichment (6-mer frequency, TF over GST control)"
same,binding signal,[8],"1.39 fold enrichment (6-mer frequency, TF over GST control)"
same,binding signal,[9],"1.28 fold enrichment (6-mer frequency, TF over GST control)"
same,binding signal,[10],"1.23 fold enrichment (6-mer frequency, TF over GST control)"
same,binding signal,[11],"1.12 fold enrichment (6-mer frequency, TF over GST control)"
same,binding signal,[12],"1.18 fold enrichment (6-mer frequency, TF over GST control)"
same,binding signal,[13],"1.15 fold enrichment (6-mer frequency, TF over GST control)"
same,binding signal,[14],"1.06 fold enrichment (6-mer frequency, TF over GST control)"
same,binding signal,[15],"1.22 fold enrichment (6-mer frequency, TF over GST control)"
same,binding signal,[16],"1.11 fold enrichment (6-mer frequency, TF over GST control)"
same,binding signal,[17],"1.15 fold enrichment (6-mer frequency, TF over GST control)"
same,binding signal,[18],"1.24 fold enrichment (6-mer frequency, TF over GST control)"
